MmCpn inh – M. maripaludis TRiC chaperonin inhibition; purified Mm-Cpn ATPase, ADP Transcreener TR-FRET; Potency, µM (titrated, usually from 76.9 µM), for inactives: at the highest dose activity, negative = inhibition, hits mostly inhibitors; 0.031% of 330,000 active; active means well fitted inhibition curve with a large enough effect; inconclusive means small, poorly fitted or top-dose-only effect; further: potency means the concentration at half of the fitted maximal effect; on the % scale 0 is the no-effect control and ±100 the full control effect; nearly all actives have a fitted effect of over 80% in size
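Reaction buffer contained 30 mM Tris pH 7.4, 100 mM KCl, 5 mM MgCl2 and 1 mM DTT. Mm-CPN (25 nM final) hydrolysed 10 uM ATP over 30 min at 37°C; ADP was read by HTRF.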
TSHR antagonist – antagonists of human thyroid stimulating hormone receptor; TSHR-expressing cells, TSH-stimulated cAMP HTRF, 2 h; stronger effect = lower value; activity change, negative = inhibition, % at 11.5 µM; 0.2% of 330,000 active; AID 504810;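 active means activity change below a set negative limit, meaning inhibition stronger than a set level, cut at about -70% in these data; inconclusive means activity change between two set negative limits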; further: on the % scale 0 is the no-effect control and ±100 the full control effect
Target sequence (P16473 whole entry, looked up): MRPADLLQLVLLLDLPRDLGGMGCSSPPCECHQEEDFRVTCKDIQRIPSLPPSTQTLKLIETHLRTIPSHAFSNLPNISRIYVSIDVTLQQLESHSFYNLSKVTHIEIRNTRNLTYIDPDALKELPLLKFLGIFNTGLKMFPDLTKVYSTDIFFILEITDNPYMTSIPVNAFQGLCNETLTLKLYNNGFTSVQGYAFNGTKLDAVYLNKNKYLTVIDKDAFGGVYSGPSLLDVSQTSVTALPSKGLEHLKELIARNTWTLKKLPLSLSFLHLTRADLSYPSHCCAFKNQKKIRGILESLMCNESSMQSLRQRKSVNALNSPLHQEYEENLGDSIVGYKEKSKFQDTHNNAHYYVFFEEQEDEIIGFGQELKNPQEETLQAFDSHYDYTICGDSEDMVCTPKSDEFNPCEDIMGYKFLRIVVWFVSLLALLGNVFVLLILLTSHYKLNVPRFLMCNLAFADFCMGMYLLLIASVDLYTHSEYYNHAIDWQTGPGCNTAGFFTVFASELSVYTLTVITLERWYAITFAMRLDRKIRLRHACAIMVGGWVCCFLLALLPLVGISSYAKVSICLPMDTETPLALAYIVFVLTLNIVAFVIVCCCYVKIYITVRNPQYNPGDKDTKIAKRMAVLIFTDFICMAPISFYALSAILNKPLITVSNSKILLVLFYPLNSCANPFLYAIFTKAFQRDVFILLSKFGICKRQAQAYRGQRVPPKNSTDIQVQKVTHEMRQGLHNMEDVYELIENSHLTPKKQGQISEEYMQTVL
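Cell-based HTRF cAMP assay; TSHR cells + compound, TSH EC80 (4nM final), 2 h, 37 deg C. Lysis with anti-cAMP cryptate and cAMP-d2, 30 min RT, read 665/620 nm.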
uPA surface inh – inhibitors of cell surface uPA generation | cell surface uPA generation assay, qHTS | Potency, µM (doses to about 38.3 µM), without a hit: at the highest dose activity change, negative = inhibition, actives largely listed as inhibitors | 0.31% of 330,000 active; active means well fitted inhibition curve with a large enough effect; inconclusive means small, poorly fitted or top-dose-only effect; inactive means no such curve, though single readings can be large or run the other way; tested in mouse RAW 264.7 cells; further: potency means the concentration at half of the fitted maximal effect; on the % scale 0 is the no-effect control and ±100 the full control effect; nearly all actives have a fitted effect of over 55% in size
CCT modulator – changes cytosolic chaperonin activity; purified chaperonin ATPase assay, HTRF ADP detection, 30 min; 0.3% of 360,000 active; activity change, % (test concentration not listed), hits read low; AID 651819; in the data active means activity change below about -30%; further: on the % scale 0 is the no-effect control and ±100 the full control effect
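First, chaperonin was dispensed at 40 nM or 20 nM final depending on batch activity. Next, compounds were pinned at 76 uM and ATP added at 10 uM. After 30 min at 37 °C, ADP detection reagents ran 30 min at ambient temperature.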
gsp agonist – agonists of gsp mutant (McCune-Albright syndrome). gsp mutant cells, cAMP HTRF, 30 min. Potency, µM (titrated, usually from 76.9 µM), for the others: top-dose activation (cAMP increase), most hits filed as activators. 0.13% of 340,000 active. AID 624287; active means well fitted activation curve with a large enough effect; inconclusive means small, poorly fitted or top-dose-only effect, or another doubt; inactive means no such curve, though single readings can be large or run the other way; cell line not stated here;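 further: phosphodiesterase inhibitor Ro 20-1724 added with compounds to block cAMP breakdown; potency means the concentration at half of the fitted maximal effect; nearly all actives have a fitted effect of over 60% in size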
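Cells in DMEM/10% FBS with G418 were pretreated with compounds in DMSO plus […] (300 uM stock) for 30 min at 37C. cAMP was measured by HTRF (cAMP-d2 plus anti-cAMP antibody-K) after 30 min at room temperature.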
gsp antag – gsp mutant antagonism; gsp-mutant cells, cAMP HTRF, 30 min; Potency, µM (titrated, usually from 76.9 µM), for the others: at the highest dose activity change, negative = inhibition, most hits filed as inhibitors; 0.4% of 340,000 active; AID 624288; calls by dose curve; cell line not stated here;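 further: intracellular cAMP measured with PDE inhibitor Ro 20-1724 present during compound exposure; potency means the concentration at half of the fitted maximal effect; on the % scale 0 is the no-effect control and ±100 the full control effect; nearly all actives have a fitted effect of over 65% in size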
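Cells, 2000/well, grown 16–24 h in DMEM 10% FBS with 0.5 mg/ml G418, then compounds plus […] (300 uM addition stock), 30 min at 37C. cAMP read by HTRF (cAMP-d2 and anti-cAMP antibody-K in lysis buffer) after 30 min RT.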
* hit, by the source's call; ? = inconclusive; . = not tested or not shown; [ ] = remark or other dose. A selection: hits, their analogues and other compounds. The true share with any hit is near 1.2%.

SMILES	MmCpn inh	TSHR antagonist	uPA surface inh	CCT modulator	gsp agonist	gsp antag
O=C(CN(CC1CCCO1)C(=O)CNS(=O)(=O)c1ccccc1)NCc1ccc(F)cc1 (centres undefined)	0%	11	-2%	-1	-3%[15.4 µM]	3%
CCN(CC)C(=O)COc1ccc(/C=C(\C#N)S(=O)(=O)c2ccccc2)cc1OC	-6%	0	?	3	-2%	-16%
Cn1cnnc1SCC(=O)Nc1ccc(N2CCCCC2)cc1	-2%	-32	-25%	-1	11%	-1%
COc1ccc(CNC(=O)CN(C(=O)c2csnn2)c2ccc(C(C)=O)cc2)cc1	1%	-5	-2%	-40*	-7%[15.4 µM]	5%
CC(C)(C)c1cc(C(=O)N2CCc3ccccc3C2)ccn1	1%	-8	7.9µM*	-2	17%	1%
CCc1c(C)sc(NC(=O)c2cccs2)c1C#N	?	0	-5%	-6	4%	5%
COc1ccc(C[C@H](N)C(=O)N[C@H]2[C@@H](O)[C@H](n3cnc4c(N(C)C)ncnc43)O[C@@H]2CO)cc1	-3%	4	1µM*	-1	.	-5%
O=C(CSc1nncs1)Nc1cc(S(=O)(=O)N2CCOCC2)ccc1N1CCCC1	-1%	12	-5%	0	22µM*	9%
Cc1cccc(C(=O)N[C@H](C(=O)Nc2nc3ccccc3[nH]2)C(C)C)c1	-4%	7	2.8µM*	0	19%	25%
O=C(COc1cccnc1[N+](=O)[O-])N1CCN(S(=O)(=O)c2ccccc2)CC1	1%	0	3%	-2	10%	50µM*
O=C(c1cccc(Br)c1)N1CCN(c2ccc(N3CCOCC3)nn2)CC1	0%	2	-16%	-1	18%	-3%
CCOC(=O)Cn1nnnc1CN(Cc1cccs1)Cc1cc2cc(C)ccc2[nH]c1=O	0%	-4	.	-31*	2%	18%
CCOC(=O)C(=O)N1CCN(c2nc(-c3ccc(Cl)cc3)cs2)CC1	-1%	9	-2%	0	-42%	-25%
Cc1c(C)c2ccc(O)c(CN3CCN(C)CC3)c2oc1=O	-8%	1	6%	1	?	-3%
COc1ccc(-c2cn3ccccc3n2)cc1	-2%	-10	2µM*	-3	0%	3%
COc1ccc(-c2csc(N)n2)cc1	-1%	10	-5%	-1	?	-3%
CCOC(=O)c1c(C)[nH]c(C)c1C(=O)COc1ccc(NC(=O)c2ccco2)cc1	1%	-4	1%	0	-1%	-6%
CC(C)NC(=O)COc1coc(CN2CCN(c3ccccc3F)CC2)cc1=O	-1%	-124*	5%	0	-12%	-1%
Cc1ccc(-c2cc(=O)c3cc(F)ccc3[nH]2)cc1	0%	8	?	0	.	7%
CC(C)[C@H](NC(=O)OC(C)(C)C)c1nnc(SCC(=O)Nc2ccc(Br)cc2)o1	-2%	-38	5%	-2	5%	35µM*
CCN1C(=O)N[C@@H](c2cccc(F)c2)C(C(=O)OC)=C1C	.	.	4%	-40*	10%	-3%
COc1ccc(N2CCN(C(=O)c3cc(-c4cc(OC)ccc4OC)nc4ccccc34)CC2)cc1	2%	-17	11%	1	-59%	?
CCOC(=O)CSc1nc2c(cnn2-c2ccc(F)cc2)c(=O)[nH]1	1%	-11	0%	0	-11%[15.4 µM]	5%
C1CCc2nc3c(nc2C1)CCCC3	?	2	4%	1	-10%	-1%
O=C(NCCCCCCNC(=O)c1ccccc1O)c1ccccc1O	-8%	-28	-2%	3	-3%[15.4 µM]	45µM*
